From the supplement of paper PMC10849652
Of roughly 7,900 targets only a part is listed; those with a hit were picked by preference. About 0.6% of all pairs of compound and target were hits.

Columns and labels:
Assay in all cases: log2 fold change, soluble protein after heating vs DMSO (PISA); higher = thermal stabilisation; K562 cells, 10 uM, 30 min; active = over 0.2 and 3.5 SD of the protein, either way, in both replicates (recomputed)
[1] = compound: C#Cc1cccc(Nc2ncnc3cc(OCCOC)c(OCCOC)cc23)c1 [erlotinib]
In short: (§1)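 K562 cells at 2×10^6 cells/mL were given 10 μM compound for 30 min. Aliquots then went through 3 min of heating across 48°C-58°C, were pooled, and were extracted in PBS with 0.5% NP-40 at 4°C, and the supernatant after 21,000xg for 90 min was quantified by TMTpro 16plex LC-MS/MS with channel sums equalised. Thermal stability relative to control samples, from duplicates, is given as log2 fold change.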

[2] = compound: C/C(=N\NC(=O)C1=CC(=CC=C1)S(=O)(=O)N2CCOCC2)/C3=C(C=CC(=C3)Cl)O
In short: as §1

[3] = compound: C1=CC(=C(C=C1Cl)C2=NC3=NC=CN=C3C(=N2)NC4=CC=NC=C4)F
In short: as §1

[4] = compound: C1=CC(=CC=C1C2=NC3=C(N2)C=C(C=C3)C(=O)N)OC4=CC=C(C=C4)Cl
In short: as §1

[5] = compound: C1=CC2=C(C=CC(=C2)/C=C\3/C(=O)NC(=NCC4=CC=CS4)S3)N=C1
In short: as §1

[6] = compound: C1=CC2=NC=CN=C2C=C1/C=C/3\C(=O)NC(=O)S3
In short: as §1

[7] = compound: C1=CC=C(C=C1)C2=NC(=C(N2)C3=CC=NC=C3)C4=CC(=C(C=C4)Cl)O
In short: as §1

[8] = compound: C1=CC=C2C(=C1)C3=NNC4=CC=CC(=C43)C2=O
In short: as §1

[9] = compound: C1CCN(C1)C(=O)NC2=CC=CC(=C2)NC3=NC=C(C(=N3)NCCC4=CN=CN4)Br
In short: as §1

[10] = compound: C1CN(CCC1(CC2=CC=C(C=C2)Cl)N)C3=NC=NC4=C3C=CN4
In short: as §1

[11] = compound: C1COCCN1CCN2C3=CC=CC=C3N=C2NC(=O)C4=CC(=CC=C4)[N+](=O)[O-] [IRAK-1-4 Inhibitor I]
In short: as §1

[12] = compound: C=CC(=O)N1CCC[C@@H](n2nc(-c3ccc(Oc4ccccc4)cc3)c3c(N)ncnc32)C1 [ibrutinib]
In short: as §1

[13] = compound: CC(=O)c1cnc2ccc(-c3cc(Cl)c(O)c(Cl)c3)nc2c1N[C@H]1CC[C@H](CN(C)C)CC1
In short: as §1

[14] = compound: CC(C)(C)Cn1c(N)nc2ccc(-c3[nH]c(C(C)(C)C)nc3-c3ccc(F)cc3)nc21 [ralimetinib]
In short: as §1

[15] = compound: CC(C)(O)CC(=O)NCCn1ccc2ncnc(Nc3ccc(Oc4cccc(C(F)(F)F)c4)c(Cl)c3)c21
In short: as §1

[16] = compound: CC(C)C1=C2N=C(C=C(N2N=C1)NCC3=CC=CC=C3)NCCCCCCN
In short: as §1

[17] = compound: CC(C)C[C@@H](C=O)NC(=O)[C@H](CC(C)C)NC(=O)[C@H](CC(C)C)NC(=O)OCc1ccccc1
In short: as §1

[18] = compound: CC(C)N(C[C@H]1O[C@@H](n2cnc3c(N)ncnc32)[C@H](O)[C@@H]1O)[C@H]1C[C@@H](CCc2nc3cc(C(C)(C)C)ccc3[nH]2)C1 [pinometostat]
In short: as §1

[19] = compound: CC1=C(C(CC(=O)N1)C2=CC=C(C=C2)C(F)(F)F)C(=O)NC3=C(C=C4C(=C3)C=NN4)F
In short: as §1

[20] = compound: CC1=C(C2=C(C=C1)C(=O)C3=CC=CC=C3N2CCCN)C
In short: as §1

Measured: log2 fold change

GLCCI1 (UniProt Q86VQ1)
Sequence of UniProt Q86VQ1 (Q86VQ1 whole entry, looked up): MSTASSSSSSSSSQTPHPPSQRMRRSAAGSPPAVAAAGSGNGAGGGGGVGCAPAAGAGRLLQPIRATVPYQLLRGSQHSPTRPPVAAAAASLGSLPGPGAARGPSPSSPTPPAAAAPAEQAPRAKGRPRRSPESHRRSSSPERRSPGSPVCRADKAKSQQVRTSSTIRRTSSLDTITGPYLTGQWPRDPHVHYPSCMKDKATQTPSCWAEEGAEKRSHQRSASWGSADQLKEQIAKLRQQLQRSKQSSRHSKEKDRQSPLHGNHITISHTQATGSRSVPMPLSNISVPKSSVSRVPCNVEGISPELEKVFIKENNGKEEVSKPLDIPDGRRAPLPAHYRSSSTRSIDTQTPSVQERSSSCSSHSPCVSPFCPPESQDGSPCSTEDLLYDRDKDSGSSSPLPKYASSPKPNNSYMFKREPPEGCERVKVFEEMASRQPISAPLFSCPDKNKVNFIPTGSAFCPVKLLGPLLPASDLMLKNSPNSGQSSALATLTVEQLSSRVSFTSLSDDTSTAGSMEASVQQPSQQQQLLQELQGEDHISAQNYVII
inactive: [1] 0.027 | [2] -0.101 | [3] -0.058 | [4] -0.006 | [5] 0.091 | [6] 0.023 | [7] -0.264 | [8] -0.017 | [9] -0.044 | [10] -0.024 | [11] 0.062 | [12] 0.013 | [13] -0.131 | [14] 0.001 | [15] -0.012 | [16] 0.075 | [17] 0.017 | [18] -0.03 | [19] 0.098 | [20] -0.013

GLUL (UniProt P15104)
Sequence of UniProt P15104 (P15104 whole entry, looked up): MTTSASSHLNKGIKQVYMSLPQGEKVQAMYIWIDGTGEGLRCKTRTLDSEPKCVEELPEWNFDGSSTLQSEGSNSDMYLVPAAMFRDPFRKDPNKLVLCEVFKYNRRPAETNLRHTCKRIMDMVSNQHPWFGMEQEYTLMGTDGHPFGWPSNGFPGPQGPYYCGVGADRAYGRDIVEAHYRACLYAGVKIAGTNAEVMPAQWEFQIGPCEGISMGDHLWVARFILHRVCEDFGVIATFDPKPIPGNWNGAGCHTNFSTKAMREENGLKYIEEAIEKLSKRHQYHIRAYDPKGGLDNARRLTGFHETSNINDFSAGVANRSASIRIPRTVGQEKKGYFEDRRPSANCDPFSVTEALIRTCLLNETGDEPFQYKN
inactive: [1] -0.058 | [2] 0.016 | [3] 0.027 | [4] 0.022 | [5] -0.006 | [6] -0.003 | [7] -0.007 | [8] -0.045 | [9] -0.037 | [10] 0.017 | [11] 0.054 | [12] 0.009 | [13] -0.049 | [14] -0.02 | [15] 0.018 | [16] 0.058 | [17] -0.013 | [18] -0.021 | [19] 0.105 | [20] -0.058

GABPA (UniProt Q06546)
Sequence of UniProt Q06546 (Q06546 whole entry, looked up): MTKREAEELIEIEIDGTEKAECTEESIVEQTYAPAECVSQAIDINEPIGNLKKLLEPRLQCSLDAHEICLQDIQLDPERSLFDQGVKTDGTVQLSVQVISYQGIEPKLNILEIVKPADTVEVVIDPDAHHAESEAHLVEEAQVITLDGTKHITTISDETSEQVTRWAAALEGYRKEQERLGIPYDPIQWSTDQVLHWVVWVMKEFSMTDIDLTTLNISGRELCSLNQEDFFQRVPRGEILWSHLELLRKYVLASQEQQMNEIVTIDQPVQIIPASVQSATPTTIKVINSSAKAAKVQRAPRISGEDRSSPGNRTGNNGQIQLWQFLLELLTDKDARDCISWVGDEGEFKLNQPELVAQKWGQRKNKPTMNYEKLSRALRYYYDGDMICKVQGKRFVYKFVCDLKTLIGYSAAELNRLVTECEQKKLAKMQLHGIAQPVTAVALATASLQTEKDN
inactive: [1] 0.07 | [2] 0.121 | [3] 0.014 | [4] -0.042 | [5] 0.083 | [6] -0.055 | [7] 0.049 | [8] 0.025 | [9] -0.028 | [10] 0.011 | [11] -0.004 | [12] -0.014 | [13] -0.054 | [14] 0.001 | [15] -0.107 | [16] -0.243 | [17] -0.013 | [18] -0.007 | [19] -0.043 | [20] -0.175

HNRNPUL2 (UniProt Q1KMD3)
Sequence of UniProt Q1KMD3 (Q1KMD3 whole entry, looked up): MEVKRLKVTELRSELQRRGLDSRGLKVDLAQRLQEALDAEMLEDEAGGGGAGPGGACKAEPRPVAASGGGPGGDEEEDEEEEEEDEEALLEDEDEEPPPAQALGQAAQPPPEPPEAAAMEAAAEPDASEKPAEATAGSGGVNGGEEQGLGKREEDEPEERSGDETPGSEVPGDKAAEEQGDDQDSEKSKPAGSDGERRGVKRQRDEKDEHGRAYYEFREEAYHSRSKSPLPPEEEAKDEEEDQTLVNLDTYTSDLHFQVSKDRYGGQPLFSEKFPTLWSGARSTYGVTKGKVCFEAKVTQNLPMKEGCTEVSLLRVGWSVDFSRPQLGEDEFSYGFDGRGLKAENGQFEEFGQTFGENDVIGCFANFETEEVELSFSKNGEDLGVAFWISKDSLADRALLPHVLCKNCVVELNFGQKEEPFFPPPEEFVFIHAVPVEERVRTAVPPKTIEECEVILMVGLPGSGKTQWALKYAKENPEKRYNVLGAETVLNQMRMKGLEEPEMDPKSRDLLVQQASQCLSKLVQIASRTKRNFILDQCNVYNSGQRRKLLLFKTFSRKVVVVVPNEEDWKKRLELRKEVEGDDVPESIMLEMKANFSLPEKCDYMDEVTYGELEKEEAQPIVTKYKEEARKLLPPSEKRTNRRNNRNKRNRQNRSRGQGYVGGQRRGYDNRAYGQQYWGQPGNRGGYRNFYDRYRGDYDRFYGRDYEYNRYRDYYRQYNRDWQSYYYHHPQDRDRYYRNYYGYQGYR
inactive: [1] -0.054 | [2] -0.08 | [3] -0.138 | [4] -0.015 | [5] -0.057 | [6] 0.012 | [7] -0.056 | [8] -0.014 | [9] 0.011 | [10] -0.102 | [11] -0.033 | [12] -0.022 | [13] -0.014 | [14] -0.033 | [15] 0.024 | [16] 0.117 | [17] 0.054 | [18] 0.107 | [19] -0.009 | [20] 0.023

GLRX3 (UniProt O76003)
Sequence of UniProt O76003 (O76003 whole entry, looked up): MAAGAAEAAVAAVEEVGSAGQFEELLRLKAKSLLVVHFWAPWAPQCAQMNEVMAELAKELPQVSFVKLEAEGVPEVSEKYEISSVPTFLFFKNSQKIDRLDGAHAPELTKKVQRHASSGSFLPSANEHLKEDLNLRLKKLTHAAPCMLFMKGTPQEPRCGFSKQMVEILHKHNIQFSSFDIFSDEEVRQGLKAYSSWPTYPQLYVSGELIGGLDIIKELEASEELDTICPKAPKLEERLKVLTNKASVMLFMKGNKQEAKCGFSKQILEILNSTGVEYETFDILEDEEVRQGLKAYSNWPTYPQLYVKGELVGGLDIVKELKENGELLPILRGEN
inactive: [1] -0.031 | [2] 0.024 | [3] 0.052 | [4] -0.037 | [5] 0.011 | [6] 0.006 | [7] 0.031 | [8] -0.001 | [9] 0.003 | [10] -0.015 | [11] -0.03 | [12] -0.015 | [13] 0.02 | [14] 0.002 | [15] -0.027 | [16] -0.024 | [17] -0.033 | [18] -0.033 | [19] -0.021 | [20] -0.025

GSTT1 (UniProt P30711)
Sequence of UniProt P30711 (P30711 whole entry, looked up): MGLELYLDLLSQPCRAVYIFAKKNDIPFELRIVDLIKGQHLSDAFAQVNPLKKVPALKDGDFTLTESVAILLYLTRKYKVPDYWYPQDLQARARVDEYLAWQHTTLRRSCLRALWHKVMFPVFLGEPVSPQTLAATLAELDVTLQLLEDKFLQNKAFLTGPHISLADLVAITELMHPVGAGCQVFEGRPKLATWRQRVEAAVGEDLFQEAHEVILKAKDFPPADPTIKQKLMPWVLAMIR
inactive: [1] 0.037 | [2] -0.007 | [3] 0.275 | [4] 0.033 | [5] 0.114 | [6] 0.037 | [7] -0.044 | [8] -0.031 | [9] 0.003 | [10] -0.028 | [11] -0.054 | [12] 0.007 | [13] 0.009 | [14] -0.079 | [15] -0.079 | [16] 0.076 | [17] -0.005 | [18] -0.124 | [19] 0.139 | [20] 0.157

HRAS (UniProt P01112)
Sequence of UniProt P01112 (P01112 whole entry, looked up): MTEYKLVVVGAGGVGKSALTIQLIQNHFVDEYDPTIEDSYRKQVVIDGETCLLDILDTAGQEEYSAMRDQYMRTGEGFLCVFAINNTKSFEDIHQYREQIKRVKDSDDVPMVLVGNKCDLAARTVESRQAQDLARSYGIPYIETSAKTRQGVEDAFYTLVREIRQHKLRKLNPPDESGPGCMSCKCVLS
inactive: [1] 0.029 | [2] 0.034 | [3] 0.069 | [4] 0.146 | [5] -0.356 | [6] -0.244 | [7] 0.138 | [8] -0.168 | [9] -0.08 | [10] 0.048 | [11] 0.093 | [12] 0.143 | [13] 0.065 | [14] 0 | [15] -0.004 | [16] 0.047 | [17] 0.13 | [18] -0.059 | [19] -0.013 | [20] -0.121

HDHD2 (UniProt Q9H0R4)
Sequence of UniProt Q9H0R4 (Q9H0R4 whole entry, looked up): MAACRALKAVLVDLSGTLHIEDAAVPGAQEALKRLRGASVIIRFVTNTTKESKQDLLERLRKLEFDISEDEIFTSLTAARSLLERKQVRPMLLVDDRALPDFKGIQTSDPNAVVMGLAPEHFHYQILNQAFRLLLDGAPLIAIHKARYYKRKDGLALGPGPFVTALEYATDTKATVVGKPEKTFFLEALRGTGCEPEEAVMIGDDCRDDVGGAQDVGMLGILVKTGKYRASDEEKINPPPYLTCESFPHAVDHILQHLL
inactive: [1] 0.029 | [2] 0 | [3] 0.133 | [4] 0.009 | [5] 0.013 | [6] 0.046 | [7] -0.015 | [8] -0.018 | [9] -0.009 | [10] 0.037 | [11] 0.007 | [12] -0.019 | [13] 0.021 | [14] -0.006 | [15] -0.168 | [16] 0.024 | [17] -0.037 | [18] -0.018 | [19] -0.025 | [20] 0.003
